Measured values from PubChem BioAssay AID1159580 (chemical genetic matrix, 2015).
About 2,000 (36%) of roughly 5,500 compounds were called active. Roughly 18% stayed inconclusive and do not appear here. Cut-off read from the data, not from the text of the source: active = normalized growth mostly below about 0.91 (no sharp cut-off); inconclusive = no clear call, values can overlap the other calls; inactive = mostly above about 0.92. The list shows a part of the results.

Test: chemical genetic growth profiling, strain panel (AID 1159580);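 note: tested at 20 µM; growth read once vehicle control cultures reached saturation at 30 °C; 1 = growth at the plate median or of vehicle wells; lower values mean less growth of the strain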
Conditions: S. cerevisiae deletion strains, growth OD

Measured: normalized growth

O=C(O)c1cn(-c2ccc(F)cc2)c2cc(N3CCNCC3)c(F)cc2c1=O
inactive: locus YAL021C, strain ccr4, active compounds read low 0.949 | locus YAL026C, strain drs2, active compounds read low 0.975 | locus YAL030W, strain snc1, active compounds read low 0.964 | locus YBL061C, strain skt5, active compounds read low 0.981 | locus YBR009C, strain hhf1, active compounds read low 0.979 | locus YBR023C, strain chs3, active compounds read low 0.966 | locus YBR171W, strain sec66, active compounds read low 0.958 | locus YBR231C, strain swc5, active compounds read low 0.967 | locus YBR279W, strain paf1, active compounds read low 0.959 | locus YCL011C, strain gbp2, active compounds read low 0.975 | locus YCL016C, strain dcc1, active compounds read low 0.983 | locus YCL061C, strain MRC1, active compounds read low 0.969 | locus YCL069W, strain vba3, active compounds read low 0.983 | locus YCR088W, strain abp1, active compounds read low 0.982 | locus YDL005C, strain med2, active compounds read low 0.985 | locus YDL040C, strain nat1, active compounds read low 0.979 | locus YDR001C, strain nth1, active compounds read low 0.952 | locus YDR069C, strain doa4, active compounds read low 0.94 | locus YDR137W, strain rgp1, active compounds read low 0.921 | locus YDR159W, strain sac3, active compounds read low 0.96 | locus YDR195W, strain ref2 0.921 | locus YDR297W, strain sur2, active compounds read low 0.981 | locus YDR334W, strain swr1, active compounds read low 0.938 | locus YDR335W, strain msn5, active compounds read low 0.949 | locus YDR392W, strain spt3, active compounds read low 1.02 | locus YEL003W, strain gim4, active compounds read low 0.96 | locus YEL037C, strain rad23, active compounds read low 0.959 | locus YEL061C, strain CIN8 (second series), active compounds read low 0.97 | locus YER015W, strain faa2, active compounds read low 0.983 | locus YER016W, strain bim1, active compounds read low 0.967 | locus YER111C, strain swi4, active compounds read low 0.967 | locus YER155C, strain BEM2 (second series), active compounds read low 0.919 | locus YFR010W, strain ubp6, active compounds read low 0.949 | locus YGL167C, strain pmr1, active compounds read low 0.941 | locus YGL173C, strain kem1, active compounds read low 0.984 | locus YGL227W, strain vid30, active compounds read low 0.954 | locus YGL240W, strain doc1, active compounds read low 0.944 | locus YGL253W, strain hxk2, active compounds read low 0.993 | locus YHR013C, strain ard1, active compounds read low 0.982 | locus YHR027C, strain rpn1, active compounds read low 0.976 | locus YHR030C, strain SLT2, active compounds read low 1.04 | locus YHR079C, strain IRE1, active compounds read low 1.03 | locus YHR142W, strain chs7, active compounds read low 1.01 | locus YJL092W, strain hpr5, active compounds read low 0.974 | locus YJL095W, strain BCK1 (second series), active compounds read low 0.977 | locus YJL095W, strain BCK1, active compounds read low 0.976 | locus YJL115W, strain asf1, active compounds read low 0.963 | locus YJL129C, strain trk1, active compounds read low 0.992 | locus YJL154C, strain vps35, active compounds read low 0.97 | locus YJL164C, strain tpk1, active compounds read low 0.993 | locus YJL166W, strain qcr8, active compounds read low 0.947 | locus YJL187C, strain SWE1, active compounds read low 0.979 | locus YJR066W, strain TOR1, active compounds read low 0.985 | locus YKL160W, strain elf1, active compounds read low 0.989 | locus YKR026C, strain gcn3, active compounds read low 0.962 | locus YKR091W, strain srl3, active compounds read low 0.979 | locus YLL001W, strain dnm1, active compounds read low 0.977 | locus YLL026W, active compounds read low 0.967 | locus YLL041C, strain sdh2, active compounds read low 0.977 | locus YLR027C, strain aat2, active compounds read low 0.982 | locus YLR113W, strain HOG1, active compounds read low 0.975 | locus YLR221C, strain rsa3, active compounds read low 0.992 | locus YLR258W, strain gsy2, active compounds read low 0.979 | locus YLR262C, strain YPT6 (second series), active compounds read low 0.951 | locus YLR320W, strain mms22, active compounds read low 0.981 | locus YLR342W, strain FKS1, active compounds read low 0.96 | locus YLR357W, strain rsc2, active compounds read low 0.958 | locus YLR370C, strain arc18, active compounds read low 0.948 | locus YLR384C, strain iki3, active compounds read low 0.971 | locus YML120C, strain ndi1, active compounds read low 0.972 | locus YMR058W, strain fet3, active compounds read low 0.968 | locus YMR125W, strain sto1, active compounds read low 0.967 | locus YMR129W, active compounds read low 0.997 | locus YMR205C, strain PFK2, active compounds read low 0.995 | locus YMR231W, strain pep5, active compounds read low 0.973 | locus YNL071W, strain lat1, active compounds read low 0.991 | locus YNL183C, strain NPR1, active compounds read low 0.982 | locus YNL209W, strain ssb2, active compounds read low 0.972 | locus YNL248C, strain rpa49, active compounds read low 1.02 | locus YNL322C, strain KRE1 (second series), active compounds read low 0.966 | locus YNR049C, strain mso1, active compounds read low 0.979 | locus YOR001W, strain rrp6, active compounds read low 0.952 | locus YOR070C, strain gyp1, active compounds read low 0.984 | locus YOR080W, strain dia2, active compounds read low 0.945 | locus YOR083W, strain WHI5, active compounds read low 0.987 | locus YOR106W, strain vam3, active compounds read low 0.962 | locus YOR231W, strain MKK1, active compounds read low 1.01 | locus YOR265W, strain rbl2, active compounds read low 0.974 | locus YOR270C, strain vph1, active compounds read low 0.947 | locus YOR290C, strain snf2, active compounds read low 0.965 | locus YPL051W, strain arl3, active compounds read low 0.955 | locus YPL078C, strain atp4, active compounds read low 0.972 | locus YPL106C, strain sse1, active compounds read low 0.895 | locus YPL240C, strain hsp82, active compounds read low 0.996 | locus YPL256C, strain CLN2, active compounds read low 1.06
